High-throughput results as filed in PubChem.
An excerpt weighted towards active compounds, which were near 27% of everything screened.
CYP2C9 inh – blockers of cytochrome P450 2C9 activity – biochemical, luminescence, ADME assay, primary screen; P11712; CYP2C9 Supersomes, luciferin-H conversion; inhibition, % at 5 µM; 96,000 compounds, 20% hits;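 active = blocking of liver enzyme CYP2C9 beyond about 50% at 5 µM, limit read from the data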
Target sequence (P11712 whole entry, looked up): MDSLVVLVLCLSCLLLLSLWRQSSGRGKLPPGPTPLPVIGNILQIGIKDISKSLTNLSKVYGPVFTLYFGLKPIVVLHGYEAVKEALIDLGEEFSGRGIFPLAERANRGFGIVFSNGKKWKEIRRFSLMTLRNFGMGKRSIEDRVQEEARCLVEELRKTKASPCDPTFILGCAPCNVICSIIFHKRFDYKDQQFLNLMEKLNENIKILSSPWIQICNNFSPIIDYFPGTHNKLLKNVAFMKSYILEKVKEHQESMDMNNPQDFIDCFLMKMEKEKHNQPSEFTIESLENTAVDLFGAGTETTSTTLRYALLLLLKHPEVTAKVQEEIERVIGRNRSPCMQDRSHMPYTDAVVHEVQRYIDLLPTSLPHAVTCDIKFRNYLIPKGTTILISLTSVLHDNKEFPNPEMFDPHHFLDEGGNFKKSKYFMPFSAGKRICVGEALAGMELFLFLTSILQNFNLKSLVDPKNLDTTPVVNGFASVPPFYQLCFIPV
CYP2C9 act – human CYP2C9 activators, primary screen, biochemical, luminescence | activation factor at 5 µM | Cytochrome P450 2C9 (Homo sapiens), P11712 | recombinant CYP2C9, luciferin-H conversion; hits give high values; factor 1 = untreated enzyme, 0 = blocked | AID 1024, 2008 | 96,000 compounds, 1.4% hits;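 active = activation factor of 2 or more for CYP2C9 at a 5 µM dose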;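 note: 0 = sulfaphenazole-blocked wells and 1 = vehicle-only wells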
CYP2C19 activ – human CYP2C19 activators, primary screen, biochemical, luminescence; Cytochrome P450 2C19 (Homo sapiens), P33261; recombinant CYP2C19, luciferin-H EGE luminescence; hits give high values; 0 = fully inhibited enzyme, 1 = untreated enzyme; activation factor at 5 µM; 96,000 tested, under 10 active;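 active = activation factor of at least 2 at 5 µM in the primary screen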;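 note: 0 = wells with 2.5 mM tranylcypromine and 1 = vehicle-only wells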
EphB4 antag – EphB4-ephrin-B2 interaction antagonists, primary screen, biochemical, TNYL-RAW peptide probe, fluorescence polarization; AID 720, 2007; inhibition, % at 7 µM; 97,000 compounds, 0.15% hits; EphB4 LBD / TNYL-RAW-Alexa532 peptide;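 active = inhibition above the screen-wide mean inhibition plus 3 SD, cut at about 15% in these data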;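 note: 0% = DMSO wells and 100% = excess unlabeled TNYL-RAW peptide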
CYP2C19 inhib – blockers of cytochrome P450 2C19 activity – biochemical, luminescence, ADME assay, primary screen. AID 778, 2007. inhibition, % at 5 µM. CYP2C19 Supersomes, luciferin-H EGE luminescence, 30 min. 96,000 compounds, 21% hits. P33261;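 active = CYP2C19 inhibition above a set limit at 5 µM in the primary screen, cut at about 50% in these data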;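 note: plate controls were negative control wells for no effect and 2.5 mM tranylcypromine positive control for full effect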
Numbers without * were called inactive; / = no result given.

SMILES	CYP2C9 inh	CYP2C9 act	CYP2C19 activ	EphB4 antag	CYP2C19 inhib
Cc1n[nH]c(=O)nc1NCC1CCCO1 (stereo not given)	-7	1.1	1.1	-3	-8
O=C(CN1CCCC1)Nc1c2c(nc3ccccc13)N(Cc1ccccc1)CC2	9	0.9	0.7	3	31
COc1cccc2cc(C(C)N(CCCN3CCOCC3)C(=O)Nc3ccccc3)oc12 (stereo not given)	32	0.7	0.9	7	12
O=C(Nc1nncs1)c1ccc(S(=O)(=O)c2ccccc2)cc1	60*	0.4	1.2	-5	-19
Cc1c(C(=O)N2CCCCC2)sc(NC(=O)C(C)C)c1C#N	68*	0.3	0.4	-2	62*
COc1ccc(C2=Nn3c(nnc3-c3ccncc3)SC2)cc1	56*	0.4	0.7	0	34
CC(NS(=O)(=O)c1ccc(CCC(=O)NCc2cccnc2)cc1)c1ccccc1 (stereo not given)	71*	0.3	0.4	-5	58*
O=C(Nc1ccc2c(c1)OCCO2)c1ccc(CN2CCOCC2)cc1	-1	1	1	-8	2
COc1ccc(CN2CCN(c3ccccn3)CC2)c(OC)c1	16	0.8	0.5	/	46
CCOC(=O)CSC1=C(C#N)C(c2ccco2)C(C(=O)Nc2cccc(C(F)(F)F)c2)=C(C)N1 (stereo not given)	82*	0.2	0.2	-5	78*
CCCCN1C(=O)c2ccc(C(=O)NC3=NCCS3)cc2C1=O	72*	0.3	0.6	1	43
Cc1cc(Nc2ncc(Cl)cc2Cl)n[nH]1	6	0.9	0.3	3	71*
COc1ccccc1-c1noc(-c2ccncc2)n1	13	0.9	0.1	9	89*
CCC(Cc1ccccc1)NC(=O)CSc1ccsc1[N+](=O)[O-] (stereo not given)	27	0.7	0.3	7	72*
CCCCC(=O)NCCc1ccc(S(N)(=O)=O)cc1	-11	1.1	1.1	-5	-13
CCN(CC(=O)N1CCc2ccccc2C1)S(=O)(=O)c1ccc2ccccc2c1	-143	2.4*	0.6	-1	39
Nc1nonc1C(=O)NCCNCc1ccccc1OCc1ccccc1F	25	0.8	0.6	-11	36
COc1ccc(NC(=O)CC2C(=O)N(c3cccc(C)c3)C(=O)N2C2CCCCC2)cc1 (stereo not given)	47	0.5	0.4	-3	56*
Cc1ccc(-c2cn(S(=O)(=O)c3ccc(C)cc3)nc2N)cc1	41	0.6	0.8	6	19
COC(=O)c1cccc(NC(=O)CSc2nnc(COc3ccc(C#N)cc3)n2-c2ccccc2)c1	69*	0.3	0.6	6	39
O=C(CSc1nnc2c(Cl)cc(Cl)cn12)N1CCN(S(=O)(=O)c2ccccc2)CC1	-12	1.1	0.9	10	6
COCCCn1c(-c2ccsc2)nc2c1c(=O)[nH]c(=O)n2Cc1ccccc1	10	0.9	1	1	-1
O=C(NCC1CCCCC1)C1CCN(C(=O)NC2CCCCC2)CC1	37	0.6	0.8	-1	20
Cc1nc(-c2ccccc2)nc2[nH]c(C(C)C)cc(=O)c12	81*	0.2	0.8	-7	15
COc1ccc(-c2coc3c(CN4CCCCC4)c(O)c(CN4CCCCC4)c(O)c3c2=O)cc1	1	1	0.8	/	15
SMILES	CYP2C9 inh	CYP2C9 act	CYP2C19 activ	EphB4 antag	CYP2C19 inhib
CCCCOc1ccc(C(=O)NC)cc1	12	0.9	0.8	0	22
COc1ccc(CCNC(=O)c2cnn3c(C(F)F)cc(C)nc23)cc1OC	47	0.5	0.5	-7	52*
COc1cc(/C=N\NC(=O)CN2CCOCC2)ccc1OCC(=O)Nc1ccc(C)c(C)c1	10	0.9	0.7	0	32
Oc1ccc(Br)cc1/C=N/n1cnc2ccccc21	71*	0.3	0.9	10	6
COc1ccc(C(=O)Nc2cccc(C(C)=O)c2)cc1OC	9	0.9	0.6	/	41
COc1ccc(OCCCC(=O)NCC(C)C)cc1	19	0.8	0.6	-4	42
COC(=O)c1ccc(CN(c2ccccn2)S(=O)(=O)c2ccccc2)cc1	30	0.7	0.3	6	70*
